# Measurements as given in PubChem BioAssay (NCI).
# Compounds without any hit were thinned out: in the full panel of roughly 83,000, 20% have a hit.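 Method: cells in 96-well plates; compound added at one concentration; 48 h incubation; percent growth measured; values under 10 scored active.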 Values without a mark were called inactive. The source made the active and inactive calls.
# Columns and labels:
# Assay in all cases: NCI-60 one-dose screen, 48 h (100 = growth as untreated, 0 = no growth, -100 = all killed)
# Conditions in all cases: 10 µM unless noted
# NCI-H23 lung = tested on: NCI-H23 lung
# NCI-H226 lung = tested on: NCI-H226 lung
# NCI-H322M lung = tested on: NCI-H322M lung
# HOP-62 NSCLC = tested on: HOP-62 NSCLC
# NCI-H460 lung = tested on: NCI-H460 lung
# HOP-92 NSCLC = tested on: HOP-92 NSCLC
# NCI-H522 lung = tested on: NCI-H522 lung
# A549/ATCC NSCLC = tested on: A549/ATCC NSCLC
# 786-0 renal = tested on: 786-0 renal
# COLO 205 colon = tested on: COLO 205 colon
# DU-145 prostate = tested on: DU-145 prostate
# K-562 leukemia = tested on: K-562 leukemia
# MALME-3M melanoma = tested on: MALME-3M melanoma
# MDA-MB-231 breast = tested on: MDA-MB-231 breast
# RXF 393 renal = tested on: RXF 393 renal
# SF-268 CNS = tested on: SF-268 CNS
# SF-295 CNS = tested on: SF-295 CNS
# SF-539 CNS = tested on: SF-539 CNS
# UACC-257 melanoma = tested on: UACC-257 melanoma
# M14 melanoma = tested on: M14 melanoma
Compound,growth (NCI-H23 lung),growth (NCI-H226 lung),growth (NCI-H322M lung),growth (HOP-62 NSCLC),growth (NCI-H460 lung),growth (HOP-92 NSCLC),growth (NCI-H522 lung),growth (A549/ATCC NSCLC),growth (786-0 renal),growth (COLO 205 colon),growth (DU-145 prostate),growth (K-562 leukemia),growth (MALME-3M melanoma),growth (MDA-MB-231 breast),growth (RXF 393 renal),growth (SF-268 CNS),growth (SF-295 CNS),growth (SF-539 CNS),growth (UACC-257 melanoma),growth (M14 melanoma)
CC(C)COC(C[N+](=O)[O-])C(Cl)(Cl)Cl (centres undefined),105%,107%,106%,111%,108%,102%,98.6%,98.1%,112%,102%,119%,99.9%,123%,111%,115%,105%,113%,106%,96.1%,–
CNC12C3C4C1C1C2C3C41C(=O)N[C@H](C(=O)N(C)[C@H](C[C@@H](OC(C)=O)c1nc(C(=O)N[C@@H](Cc2ccccc2)C[C@H](C)C(=O)OC)cs1)C(C)C)C1CC1 (some centres undefined),7.82% (active),11.2%,48.5%,22.1%,14.8%,-15.3% (active),-27.4% (active),17.7%,15.5%,-46.5% (active),-1.19% (active),0.86% (active),34%,0.928% (active),25.5%,14.4%,7.26% (active),-1.2% (active),41.1%,4.03% (active)
COc1cc2c(cc1OCCCCCn1c(-c3ccco3)nc3ccccc31)N=C[C@@H]1CCCN1C2=O,-50% (active),-14.9% (active),-13% (active),6.15% (active),4.72% (active),-5.94% (active),-23.9% (active),9.67% (active),11.5%,4.57% (active),29.3%,5.85% (active),-47.8% (active),9.17% (active),-40.4% (active),8.92% (active),9.61% (active),1.5% (active),–,–
Clc1cccc(N2COOC3(OOC2)C2CC4CC(C2)CC3C4)c1,49%,96.2%,99.6%,73%,87.2%,-7.89% (active),2.67% (active),76%,7.65% (active),111%,89.6%,66.2%,73.5%,98.9%,92.1%,83.8%,86.1%,73.3%,98%,93.8%
CN[C@@]1(c2ccccc2Cl)CCCC[C@@H]1NCC1CCCO1 (some centres undefined),97.4%,97.8%,94.1%,97.4%,110%,92%,91.3%,98%,97.7%,109%,111%,100%,95.3%,105%,106%,103%,98.2%,97%,96.5%,–
CC(=O)O[C@H](C[C@H](C(C)C)N(C)C(=O)[C@@H](NC(=O)[C@H]1CCCN1C)C(C)C)c1nc(C(=O)N[C@@H](Cc2ccccc2)C[C@H](C)C(=O)O)c(C)s1,30.3%,54.8%,52%,29.7%,5.67% (active),16.5%,-24.7% (active),13.3%,22.4%,-63.2% (active),15.3%,9.54% (active),53.9%,15.1%,61.6%,29.9%,11%,-3.18% (active),38.2%,4.87% (active)
CCn1c2ccccc2c2cc(C(=O)c3cccc4c3CCCN4)ccc21,100%,92.2%,102%,95.7%,101%,101%,115%,106%,99%,102%,102%,101%,107%,98.1%,104%,102%,103%,111%,113%,–
CC(C)=CCc1c(O)c(C(=O)CC(C)C)c(O)c2c(-c3ccccc3)cc(=O)oc12,26.8%,47.4%,63.2%,84.2%,27.9%,-13.2% (active),31.5%,54.6%,66.2%,83.1%,61.9%,28%,56.9%,5.93% (active),74.1%,52.1%,43.4%,68.9%,58.1%,–
